From PubChem BioAssay AID686970 (National Center for Advancing Translational Sciences (NCATS), 2013)
In all, about 360,000 compounds went through this assay and about 6,000 (1.7%) were called active. Inconclusive results (about 8%) are left out. The entries come from a sample that favours actives as a whole. A number with no mark means an inactive call. Calls follow the shape of the dose curve; as a rule, active = well fitted cell-killing curve with a large enough effect; inconclusive = small, poorly fitted or top-dose-only effect, or effect the other way; inactive = flat fitted curve, though single readings scatter.

Assay: qHTS for induction of synthetic lethality in tumor cells producing 2HG: qHTS for the HT-1080-NT fibrosarcoma cell line;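 also: NT is the 2HG producing partner of a matched IDH1 knockdown line; nearly all actives have a fitted effect of over 55% in size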;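 as to activity, negative = less viability: 0% = DMSO-treated cells and -100% = media-only wells without cells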
Details: HT-1080-NT fibrosarcoma viability, CellTiter-Glo ATP luminescence, 48 h; series mostly up to 46.1 µM; activity, negative = less viability: at the top concentration
In short: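 Compounds were tested in concentration-response format on HT-1080-NT cells for 48 hours at 37 degrees C. Cell viability came from CellTiter-Glo luminescence; curves were classified by r2, response magnitude and activity.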
Potency is read from the fitted curve at half-maximal effect.

SMILES	Potency	activity, negative = less viability [%]
Nc1nc(NCC2CCCO2)nc(Nc2ccccc2F)c1[N+](=O)[O-] (stereo unspecified)	–	-0.899
Cn1c(=N)n(CC(O)c2ccccc2)c2ccccc21 (stereo unspecified)	–	-3.88
CC1(C(=O)O)CCCN(C(=O)/C=C/c2ccccc2)C1 (stereo unspecified)	–	3.18
CC(=O)c1ccc(Nc2nc(C(N)c3ccccc3Cl)cs2)cc1 (stereo unspecified)	–	-21.8
COc1cc(C(=O)N2CCOC23CCN(Cc2ccccc2)CC3)cc(OC)c1OC	–	0.0161
COc1ccc(NC(=O)CCCOc2ccc(C(C)=O)cc2)cc1S(=O)(=O)N1CCCCC1	–	-10.6
Cc1cccc(C)c1-n1nnnc1C(CCc1ccccc1)N1CCN(C/C=C/c2ccccc2)CC1 (stereo unspecified)	–	18.4
CCCCN(C=O)c1c(CC)nc2c(OCc3ccccc3C(=O)OC)cccn12	–	-26.4
COc1ccc(C2CC(c3ccccc3)=NN2C(=O)COC(=O)COc2ccccc2)cc1 (stereo unspecified)	–	5.99
O=C(NC1CCCCC1)C(c1cc2ccccc2o1)n1c(=O)c(-c2ccco2)nc2ccccc21 (stereo unspecified)	–	-11.5
COc1cccc(/C=N/Nc2ncc(C(F)(F)F)cc2Cl)c1O	16.4 µM (active)	–
CCOC(=O)CNC(=O)N1c2ccccc2Sc2ccccc21	–	0
CC(C)(C(=O)N1CCC1(C)C(=O)NS(=O)(=O)c1ccc(Br)cc1)c1ccccc1 (stereo unspecified)	–	5.63
O=C(O)c1ccc(NC(=O)c2cn(-c3ccccc3)nc2-c2ccc(Cl)cc2)cc1	9.2 µM (active)	–
COc1cccc(-n2cc(C(=O)O)c3ccccc3c2=O)c1	14.1 µM (active)	–
CCC1(CC)Cc2ccccc2-c2nc(CCl)[nH]c(=O)c21	–	-27.6
CCCCCNC(=O)C(c1ccc(OC)cc1)n1c(=O)c(-c2ccccc2)nc2ccccc21 (stereo unspecified)	–	-20.5
Cc1cc(NC(=O)CSc2nnnn2-c2ccc(F)cc2)no1	–	-1.26
CCOC(=O)C(C)n1cnc2c(nnn2-c2cccc(OC)c2)c1=O (stereo unspecified)	–	11.1
COc1cc(C(=O)OCCCN2CCOCC2)cc(OC)c1OC	–	12.7
COc1ccc(-c2nn(-c3ccccc3)cc2C(=O)Nc2nccs2)cc1OC	–	-2.1
CCC(C)CN1C(=O)CN(S(C)(=O)=O)CC1(C)C(=O)Nc1ccc2c(c1)OCCO2 (stereo unspecified)	–	-1.35
O=C1CCC(=O)N1CCC(=O)N(C(=O)NC1CCCCC1)C1CCCCC1	–	2.37
CCCCCCN1CCN(C2CN(Cc3cn(CCCCCC)nn3)S(=O)(=O)C2)CC1 (stereo unspecified)	–	-28.1
O=C(Nc1cccc(C(F)(F)F)c1)c1ccc(N2CCNCC2)c([N+](=O)[O-])c1	16.4 µM (active)	–
COC(=O)[C@]12CCCCC=C1N(Cc1ccc3c(c1)OCO3)C(=O)[C@H](CC(=O)N1CCOCC1)C2	–	8.8

SMILES	Potency	activity, negative = less viability [%]
O=C(Nc1nnc(C2CC2)s1)c1ccccn1	7.08 µM (active)	–
Nc1nc2c(ncn2[C@@H]2O[C@H](CNCc3ccc(OCCCN4CCOCC4)cc3)[C@@H](O)[C@H]2O)c(=O)[nH]1	–	23.9
COC(=O)C[C@H]1C=C[C@H](NC(=O)c2ccc(F)cc2)[C@@H](CO)O1	–	-11.8
COc1ccc2nc(/N=C(\N)NC(=O)Nc3ccccc3)nc(C)c2c1	–	-18.5
O=C(O)CSc1c2c(nc3cc(C(=O)Nc4cccc(C(F)(F)F)c4)ccc13)CCCC2	–	12.9
CC(C)CCOc1ccc(C(=O)Nc2cc(S(=O)(=O)N3CCOCC3)ccc2N2CCOCC2)cc1	–	0.747
CCN1CCN(CC(=O)Nc2sc3c(c2C#N)CCC3)CC1	–	11.3
c1ccc2c(c1)nnn2-c1ccncc1	–	-1.78
C[C@H]1CN([C@@H](C)CO)C(=O)CCCn2cc(nn2)CO[C@@H]1CN(C)S(=O)(=O)c1cccs1	–	3.92
COc1ccc(CC(=O)Nc2sc(Cc3ccccc3)c(C)c2C(N)=O)cc1	–	-16.4
Cc1cccc(C)c1NC(=O)C(c1cccc(F)c1)N1CCN(C)CC1 (stereo unspecified)	–	5.7
O=C(NC1CCCCCC1)c1cccnc1Sc1ccc(Cl)cc1	inactive	–
COc1ccc(CNC(=O)CCN2C(=O)c3ccccc3C2=O)cc1	–	14.4
CCOc1ccc(C(CC(=O)O)NC(=O)Cc2ccccc2)cc1OC (stereo unspecified)	–	3.33
CC(=O)c1cccc(-c2cnc3c(NC=O)cc(-c4ccc(N5CCN(C)CC5)cc4)cn23)c1	–	-28.5
COC(=O)c1sc(-c2ccc(C(C)(C)C)cc2)cc1NC(=O)/C=C/C(=O)O	11.6 µM (active)	–
CCCOC(=O)c1[nH]c2c(c1C)C(=O)CC(c1cccs1)C2 (stereo unspecified)	1.3 µM (active)	–
N#Cc1c(NC(=O)C2CCCO2)sc2c1CCCCC2 (stereo unspecified)	–	-5.07
O=C(NC(c1ccc(-c2ccccc2)cc1)c1cnccn1)C1CCN(CCOc2ccc(Cl)cc2Cl)CC1 (stereo unspecified)	20.6 µM (active)	–
O=C(Nc1cccc(-c2cccc(Cl)c2)c1)C1CCN(C2CCC2)CC1	25.9 µM (active)	–
CCOC(=O)CSC1=C(C#N)C(c2sccc2C)CC(=O)N1 (stereo unspecified)	2.51 µM (active)	–
CCCCNC(=O)c1nc(C2CCN(S(=O)(=O)c3ccc(F)c(F)c3)CC2)oc1-c1cccc(C(F)(F)F)c1	–	20.6
CCNC(=S)Nc1ccc2c(c1)c(=O)n(C)n2Cc1ccc(Cl)cc1	–	-1.44
O=C(Cn1c(NCCO)nc2ccccc21)c1ccc(Cl)cc1Cl	20.6 µM (active)	–
CC1=CC(C)(C)NC(=S)N1NC(=O)c1ccccc1Cl	–	6.28
